DT40 TDP1 no CPT: qHTS for Inhibitors of human tyrosyl-DNA phosphodiesterase 1 (TDP1): qHTS in cells in absence of CPT; DT40 Tdp1-/- hTDP1 cells, no CPT, ATP luminescence, 48 h; Potency, µM (doses to about 46.2 µM), usual class: inhibitors; 420,000 tested, 15% active; AID 686978, 2013; also: nearly all actives have a fitted effect of over 55% in size
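Seeded 400 DT40-hTDP1 cells/well (vehicle DMSO, no 20 nM CPT); pinned compounds; ≥48 hr at 37 °C; CellTiter-Glo luminescence as viability measure.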
KB-3-1 cytotox: kills parental KB-3-1 adenocarcinoma cells | KB-3-1 viability, CellTiter-Glo ATP luminescence, 72 h | Potency, µM (series often up to 46.1 µM), most hits filed as cytotoxic | 400,000 tested, 1.4% active | AID 1347075; also: nearly all actives have a fitted effect of over 60% in size
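Parental KB-3-1 viability, qHTS format: 72 h compound exposure, 37 °C; CellTiter-Glo; media-only wells and DMSO plates as controls; concentration-effect fits on corrected data.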
HT1080 IDH1KD tx: kills HT-1080 cells with IDH1 knockdown; HT-1080 IDH1 knockdown viability, ATP luminescence, 48 h; Potency, µM (titrated, usually from 46.1 µM), usual class: cytotoxic; 360,000 tested, 2% active; AID 686971
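Cytotoxicity counter-line: IDH1KD HT-1080, 48 h, CellTiter-Glo. Curves classed by r2, magnitude and activity.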
HT1080NT lethal: kills 2HG-producing HT-1080-NT fibrosarcoma cells. HT-1080-NT fibrosarcoma viability, CellTiter-Glo ATP luminescence, 48 h. Potency, µM (doses to about 46.1 µM), most hits filed as cytotoxic. 360,000 tested, 1.6% active. AID 686970;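 also: NT is the 2HG producing partner of a matched IDH1 knockdown line; nearly all actives have a fitted effect of over 55% in size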
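HT-1080-NT; 750 cells/well; 5% FBS RPMI; 48 h compound, 37 degrees C; CellTiter-Glo luminescence; curve fitting and curve-class assignment.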
TDP1 cell CPT: growth inhibition of DT40 Tdp1-/-;hTDP1 cells with camptothecin (screen for TDP1 inhibitors); 420,000 tested, 12% active; AID 686979; Potency, µM (top dose mostly 46.2 µM), most hits filed as inhibitors; chicken DT40 Tdp1-/-;hTDP1 cells + 20 nM CPT, ATP luminescence, 48 h; also: nearly all actives have a fitted effect of over 55% in size
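Chicken DT40 Tdp1-/- cells stably complemented with human TDP1 were seeded at 400 cells/well in medium containing 20 nM camptothecin, exposed to pin-transferred compounds, and grown at 37 °C for at least 48 hr. Viability was read as ATP luminescence.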
KB-V1 cytotox: KB-V1 MDR subline cytotoxicity. Potency, µM (titrated, usually from 46.1 µM), actives largely listed as cytotoxic. 400,000 tested, 3.4% active. KB-V1 MDR cells viability, CellTiter-Glo, 72 h; also: nearly all actives have a fitted effect of over 60% in size
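Cytotoxicity via CellTiter-Glo luminescence after 72 h compound exposure at 37 degrees C. Cells: drug-selected KB-V1 line, DMEM phenol-red free plus 10% FBS. Compounds tested at multiple concentrations; normalized data fitted to concentration-effect curves.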
Hits are given with their value; . = inactive; ? = inconclusive; / = not tested or not shown; [ ] = remark or other dose. A selection: hits, their analogues and other compounds. The true share with any hit is near 19%. Calls follow the shape of the dose curve; as a rule, active = well fitted curve in the direction sought with a large enough effect; inconclusive = small, poorly fitted or top-dose-only effect, or another doubt; inactive = no such curve, though single readings can be large; an effect the other way counts as inactive or inconclusive.

SMILES	DT40 TDP1 no CPT	KB-3-1 cytotox	HT1080 IDH1KD tx	HT1080NT lethal	TDP1 cell CPT	KB-V1 cytotox
COc1ccc(CCNC(=O)c2ccc3c(c2)ncn3-c2ccc(C(C)C)cc2)cc1OC	18.4µM	.	/	/	10.3µM	?
Cc1cc(OCC(=O)OCC(=O)N2CCCCC2)ccc1Cl	.	.	.	.	.	.
CC(c1ccon1)N(C)Cc1cn(Cc2ccccc2)nc1-c1ccc2c(c1)OCO2 (centres undefined)	?	.	.	.	18.4µM	?
CC1CCC(NC(=O)Cn2c3c(c(-c4ccccc4Cl)cc2=O)CCC3)CC1 (centres undefined)	13µM	.	.	.	16µM	.
O=[N+]([O-])c1ccc(N2CCN(c3ccc([N+](=O)[O-])cc3CO)CC2)c(CO)c1	2.91µM	?	.	.	2.31µM	.
Cn1c(SCc2cccc([N+](=O)[O-])c2)nc2c(c1=O)SCC2	?	?	?	.	?	4.1µM
Cn1c(SCC(=O)N/N=C/c2ccc([N+](=O)[O-])s2)nnc1-c1ccc(Cl)cc1	20.6µM	?	?	?	13µM	.
COCCNC(=O)c1cc2c(c(-c3cccc(-c4cc5ccccc5o4)c3)n1)[C@H](CCO)N(S(=O)C(C)(C)C)C2 (some centres undefined)	23µM	.	?	?	?	18µM
CCOc1ccc(NC(=O)NCc2ccc3c(c2)CCN3C(C)=O)cc1	.	.	/	/	.	.
O=c1c(Cl)c(N2CCCCC2)cnn1-c1nc2ccccc2[nH]1	20.6µM	?	?	?	?	?
OCCN1CCN(C(c2ccc(Cl)cc2Cl)c2sc3nc(-c4ccco4)nn3c2O)CC1 (centres undefined)	.	.	/	/	.	?
CC(O)(c1cccc(F)c1)c1nc(-c2ccc3ccccc3c2)cs1 (centres undefined)	23.1µM	.	?	?	13µM	.
COc1ccc(CN2CCN(C(=O)c3ccco3)CC2)cc1OCc1ccccc1	15µM	?	.	.	?	.
CC(C)CNC(=O)c1cccc2c(-c3ccc(F)c(F)c3)coc12	?	.	.	.	?	.
CN(C(=O)c1cccc(NC(=O)Cc2cccc([N+](=O)[O-])c2)c1)C1CCC1	?	.	.	.	?	.
CCc1nc2c(OCC3COc4ccccc4O3)cccn2c1N(C)C(=O)c1ccc(OC)cc1 (centres undefined)	?	.	.	.	?	.
Cc1ccc(CCNC(=O)c2ccc3c(c2)N(Cc2ccccc2)C(=O)c2ccccc2S3=O)cc1 (centres undefined)	15µM	.	/	/	16µM	.
CCN(c1ccc(NC(=O)CCc2nc3sc4c(c3c(=O)[nH]2)CCCC4)cc1)C(C)C	23.1µM	.	?	.	29.1µM	.
Cc1c(C(=O)NCc2ccc3c(c2)OCCO3)sc(=O)n1Cc1ccccc1C(F)(F)F	?	.	.	.	?	?
CCOc1ccc(CNC(=O)c2sc3nc(C)cc(C)c3c2-n2cccc2)cc1	?	?	/	/	?	.
CN1CCN(c2ccc(CNC(=O)C3(C)Cc4c(-c5ccc6c(c5)OCO6)ccnc4O3)cc2)CC1 (centres undefined)	14.6µM	.	.	?	?	.
Cc1ccnc(NC(=S)N2CCN(c3ccc(C(F)(F)F)cc3)CC2)c1	/	.	/	/	/	.
COC(=O)[C@]12CCCCC=C1N(Cc1ccco1)C(=O)[C@H](CC(=O)NCC13CC4CC(CC(C4)C1)C3)C2	?	.	?	?	?	.
CN1C(=O)c2ccc(NC(=O)c3ccc(N4CCCCC4)c([N+](=O)[O-])c3)cc2C1=O	?	.	.	.	23.1µM	.
O=C(c1[nH]ncc1-c1cccc(Br)c1)C1CO1 (centres undefined)	1.8µM	?	?	26µM	1.6µM	?
SMILES	DT40 TDP1 no CPT	KB-3-1 cytotox	HT1080 IDH1KD tx	HT1080NT lethal	TDP1 cell CPT	KB-V1 cytotox
COc1ccccc1NS(=O)(=O)CC12CCC(CC1=O)C2(C)C (centres undefined)	.	.	.	.	.	.
C=CCOC(=O)Nc1nc(CCNC(=O)OC(C)(C)C)c(C(=O)O)s1	.	.	.	.	.	.
CCCCOC(=O)c1ccc(NC(=O)C(=O)CC(=O)c2ccc(OC)cc2)cc1	16.4µM	?	.	.	16.4µM	?
COc1ccc(C(c2nnnn2C2CCCC2)N2CCC(C)CC2)c(OC)c1 (centres undefined)	21µM	?	.	.	18µM	?
COc1cc2c(cc1NC(=O)c1cc(-c3ccccn3)nc3ccccc13)oc1ccccc12	20.6µM	.	.	.	20.6µM	.
CC(Sc1nnc2c(n1)[nH]c1ccccc12)C(=O)NC1CCCCC1 (centres undefined)	21µM	.	?	.	23µM	?
CCOC(=O)C1(CCOC)CCN(Cc2ccccc2-c2ccco2)CC1	?	.	.	.	?	.
CCc1ccc(NC(=O)Nc2cccs2)cc1	15µM	.	.	.	21µM	.
OC[C@@H]1CN(Cc2ccc3c(c2)OCO3)C[C@H](n2cnc3c(NC4CCCC4)ncnc32)O1	?	.	.	.	?	.
COc1ccc(CCNc2nc(-c3ccc(OC)c(OC)c3)cc(C(F)(F)F)n2)cc1OC	?	?	/	/	18µM	.
Cn1ccnc1SCC(=O)c1c[nH]c2ccccc12	.	.	.	.	.	.
O=S(=O)(c1ccc2c(c1)OCCO2)N1CCN(CCc2ccccc2)CC1	.	.	/	/	.	.
Cc1ccc(NC(=O)/C(C#N)=C/c2ccccc2Cl)cc1C	25.9µM	?	/	/	25.9µM	.
CC(=O)N(CCC(Cc1ccccc1)c1ccc2c(c1)OCO2)Cc1ccc(Cl)cc1 (centres undefined)	16µM	?	?	?	?	?
O=C(Nc1ccccc1)C1CC2CCC1C2 (centres undefined)	.	.	.	.	.	.
Cc1ccc(NC(=O)Nc2cccs2)cc1	26µM	?	.	.	16µM	.
COc1ccc(NC(=S)NCc2ccc3c(c2)cc(C)n3C)cc1	?	.	.	.	18µM	.
O=C1Nc2ccccc2/C1=C/c1ccc([N+](=O)[O-])cc1	.	.	.	.	.	.
CN(C)S(=O)(=O)c1ccc(NC(=O)C2CCCN(C(=O)c3ccc(Cl)cc3)C2)cc1 (centres undefined)	?	.	.	.	?	.
Cc1cccc(NC(=O)c2ccc(S(=O)(=O)N3CCOCC3)cc2)n1	.	.	.	.	.	.
CCOc1ccccc1NC(=O)CSc1nnc(CNC(=O)COc2ccc(Cl)cc2)o1	.	.	.	.	.	.
COc1ccc(Nc2oc(COc3ccccc3F)nc2C#N)cc1	13µM	.	.	.	?	.
COc1cc(OC)c(NC2=CC(=O)C(=O)c3ccccc32)cc1Cl	18µM	4.6µM	8.2µM	21µM	12µM	4.1µM
CC1=C(C(=O)OCC2CCCCC2)C(c2cccc(Cl)c2Cl)CC(=O)N1 (centres undefined)	.	.	/	/	.	.

Source: PubChem
